In PubChem BioAssay (EPA / NIEHS):
Active and inactive are the calls of the source. How the source made its calls: active means hit-call score of the fitted dose curve at least 0.9, where 1 is the maximum; inactive means score below 0.9.

What was measured:
[1] = ATG_GRE_CIS: Attagene CIS-FACTORIAL HepG2 Assay for human Glucocorticoid Response Elements (GRE) (AID 2282947); conditions: HepG2 GRE cis-reporter, Attagene multiplex mRNA; actives raise or lower the signal
Outline: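 Endogenous transcription factor activity is read through cis-element reporter constructs transiently transfected into HepG2 cells. After 24 h treatment, labelled RT-PCR products are resolved by capillary electrophoresis; DMSO sets baseline for bidirectional curve fitting.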

[2] = ATG_ISRE_CIS: Attagene CIS-FACTORIAL HepG2 Assay for human Interferon Regulatory Factor 1 (IRF1) binding to an Interferon-Stimulated Response Element (ISRE) (AID 2282948); conditions: HepG2 ISRE cis-reporter (Attagene), mRNA transcription readout; actives raise or lower the signal
Outline: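 Quantitation relies on labelled RT-PCR fragments separated by capillary electrophoresis. Human HepG2 cells bearing cis-promoter reporter constructs were treated 24 h; DMSO served as baseline for bidirectional fitting.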

[3] = ATG_M_32_CIS: Attagene CIS-FACTORIAL HepG2 Assay for M32 Transcription Factor (Internal Marker) (AID 2282949); conditions: HepG2 Attagene cis-factorial M32 reporter, mRNA; actives raise or lower the signal;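 further: background control marker of the multiplexed CIS panel rather than a real target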
Outline: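 Following 24 h chemical exposure of HepG2 cells transiently expressing cis-promoter reporter constructs, reporter transcript levels were determined by RT-PCR with fluorescent labelling and capillary electrophoresis, then fitted bidirectionally against DMSO.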

[4] = ATG_M_06_CIS: Attagene CIS-FACTORIAL HepG2 Assay for M06 Transcription Factor (Internal Marker) (AID 2282950); conditions: HepG2 Attagene CIS-FACTORIAL M06 internal marker reporter; actives raise or lower the signal
Outline: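 Steps: transfect HepG2 with multiplexed cis-element reporter constructs; dose chemical 24 h; extract RNA with DNase treatment; reverse-transcribe, PCR-amplify, 6-FAM label, HpaI digest; separate fragments by capillary electrophoresis. Activity fitted both directions versus DMSO.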

[5] = molecular target: Hypoxia-inducible factor 1-alpha (Homo sapiens) (UniProt Q16665); test: ATG_HIF1a_CIS: Attagene CIS-FACTORIAL HepG2 Assay for human Hypoxia Inducible Factor 1 (HIF1A) (AID 2282951); conditions: HepG2 Attagene cis-factorial HIF1a reporter transcription; actives raise or lower the signal
Outline: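 Cis-element reporter constructs were transiently transfected into HepG2 cells, which were treated for 24 h; reporter RNA was reverse-transcribed, amplified, labelled and resolved by capillary electrophoresis.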

[6] = molecular target: Hepatocyte nuclear factor 6 (Homo sapiens) (UniProt Q9UBC0); test: ATG_HNF6_CIS: Attagene CIS-FACTORIAL HepG2 Assay for human Hepatocyte Nuclear Factor 6 (HNF6) (AID 2282952); conditions: HepG2 Attagene cis-factorial HNF6 reporter transcription; actives raise or lower the signal
Outline: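 Multiplexed mRNA reporter assay in transfected HepG2; 24 h dosing; RT-PCR plus capillary electrophoresis fluorescence; DMSO-referenced bidirectional curve fitting.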

[7] = molecular target: Heat shock factor protein 1 (Homo sapiens) (UniProt Q00613); test: ATG_HSE_CIS: Attagene CIS-FACTORIAL HepG2 Assay for human Heat Shock Transcription Factor 1 (HSE) (AID 2282953); conditions: HepG2 HSE cis-reporter, Attagene RNA transcription; actives raise or lower the signal
Outline: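 Cells were transfected with cis-element-driven reporter constructs, dosed for 24 h, then total RNA was reverse-transcribed and reporter cDNA amplified, FAM-labelled and digested with HpaI. Fragments were resolved by capillary electrophoresis; gain or loss was fitted against DMSO.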

[8] = ATG_MRE_CIS: Attagene CIS-FACTORIAL HepG2 Assay for human Metal Responsive Element (MRE) (AID 2282954); conditions: HepG2 MRE cis-reporter transcription, Attagene multiplex; actives raise or lower the signal
Outline: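 Fluorescent reporter fragments separated by capillary electrophoresis give mRNA induction for the MRE unit after 24 h treatment of transfected HepG2 cells. Endogenous transcription-factor activity is read; DMSO serves as negative control and baseline.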

[9] = ATG_PBREM_CIS: Attagene CIS-FACTORIAL HepG2 Assay for human Phenobarbital-responsive Enhancer Module (PBREM) (AID 2282955); conditions: HepG2 PBREM cis-reporter, Attagene multiplexed transcription; actives raise or lower the signal
Outline: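 Multiplexed cis-reporter readout in human hepatoma HepG2 cells; PBREM-regulated transcript quantified after 24 h exposure by fluorescent RT-PCR fragment analysis. Signal changes up or down fitted relative to DMSO.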

[10] = molecular target: Paired box protein Pax-6 (Homo sapiens) (UniProt P26367); test: ATG_Pax6_CIS: Attagene CIS-FACTORIAL HepG2 Assay for human Paired Box 6 (PAX6) (AID 2282956); conditions: HepG2 CIS-FACTORIAL PAX6 reporter transcription, RNA readout; actives raise or lower the signal
Outline: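 After twenty-four hours of chemical exposure, transfected HepG2 cells are harvested for RNA. Cis-promoter reporter transcripts are amplified, fluorescently labelled and sized by capillary electrophoresis, with gain and loss of signal scored against DMSO.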

[11] = ATG_PXRE_CIS: Attagene CIS-FACTORIAL HepG2 Assay for human Pregnane X Receptor Element (PXRE) (AID 2282957); conditions: HepG2 Attagene CIS-FACTORIAL PXRE reporter, mRNA; actives raise or lower the signal
Outline: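 Cells: HepG2, transiently transfected reporter units under cis promoter control. Exposure: 24 h. Detection: reporter mRNA via RT-PCR/CE fluorescence; bidirectional fitting, DMSO-referenced.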

[12] = ATG_PPRE_CIS: Attagene CIS-FACTORIAL HepG2 Assay for human Peroxisome Proliferator-activated Response Element (PPRE) (AID 2282958); conditions: HepG2 PPRE cis-element reporter, Attagene transcription factor profiling; actives raise or lower the signal
Outline: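 DMSO served as negative control and baseline for bidirectional curve fitting. Signal came from PPRE-regulated reporter mRNA in HepG2 cells, measured 24 h post-dosing by RT-PCR, 6-FAM primer extension and capillary electrophoresis.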

[13] = ATG_RORE_CIS: Attagene CIS-FACTORIAL HepG2 Assay for human RAR-related Orphan Receptor Element (RORE) (AID 2282959); conditions: HepG2 Attagene cis-factorial RORE reporter, mRNA; actives raise or lower the signal
Outline: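 Transfect HepG2 with MRTUs; treat 24 h; extract RNA; RT with oligo(dT); PCR with reporter-specific primers; 6-FAM primer extension; HpaI digest 2 h at 37 C; capillary electrophoresis. Fit vs DMSO, bidirectional.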

[14] = ATG_Sox_CIS: Attagene CIS-FACTORIAL HepG2 Assay for human SRY-box transcription factor (SOX) (AID 2282960); conditions: HepG2 Attagene cis-factorial SOX reporter, mRNA; actives raise or lower the signal
Outline: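 Fluorescence-labelled cDNA fragments from reporter transcripts, sized by CE, give the signal. Cells: HepG2, transiently transfected with cis-regulated reporter units. Exposure 24 h; DMSO negative control; bidirectional curve fitting.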

[15] = molecular target: Transcription factor Sp1 (Homo sapiens) (UniProt P08047); test: ATG_Sp1_CIS: Attagene CIS-FACTORIAL HepG2 Assay for human Specificity Protein 1 (Sp1) (AID 2282961); conditions: HepG2 Sp1 cis-reporter transcription, actives raise or lower the signal
Outline: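 Chemicals are dosed onto HepG2 cells transfected with multiple cis-promoter reporter constructs, and after 24 h reporter RNA is reverse-transcribed, PCR-amplified and resolved by capillary electrophoresis for fluorescence quantitation; activity is scored up or down against DMSO.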

[16] = ATG_SREBP_CIS: Attagene CIS-FACTORIAL HepG2 Assay for human Sterol Regulatory Element Binding (SREBP) (AID 2282962); conditions: HepG2 Attagene cis-factorial SREBP reporter, mRNA; actives raise or lower the signal
Outline: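 Twenty-four hours after chemical dosing of transfected HepG2 cultures, reporter RNA was converted to cDNA, amplified, end-labelled with 6-FAM and resolved by capillary electrophoresis. Responses were fitted relative to DMSO.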

[17] = ATG_TA_CIS: Attagene CIS-FACTORIAL HepG2 Assay for human TA Basal Promoter (AID 2282964); conditions: HepG2 Attagene CIS-factorial TA basal promoter reporter; actives raise or lower the signal
Outline: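 Steps: transfect HepG2 with MRTUs; dose 24 h; isolate RNA, DNase-treat, reverse-transcribe; PCR and FAM-label reporter cDNA; digest with HpaI 2h at 37 C; run capillary electrophoresis. Activity fitted both directions against DMSO.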

[18] = ATG_TCF_b_cat_CIS: Attagene CIS-FACTORIAL HepG2 Assay for human T-Cell-Factor with beta-catenin (TCF/b-cat) (AID 2282965); conditions: HepG2 TCF/beta-catenin cis-reporter transcription, actives raise or lower the signal
Outline: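 Cells of the HepG2 line carry transiently transfected reporter units whose promoters respond to endogenous factors. Twenty-four hours post-dosing, reporter mRNA induction is measured by fluorescent RT-PCR and capillary electrophoresis, with DMSO as baseline.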

[19] = molecular target: Signal transducer and activator of transcription 3 (Homo sapiens) (UniProt P40763); test: ATG_STAT3_CIS: Attagene CIS-FACTORIAL HepG2 Assay for human Signal Transducer and Activator of Transcription 3 (STAT3) (AID 2282963); conditions: HepG2, Attagene cis-factorial STAT3 reporter transcription; actives raise or lower the signal
Outline: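 Values derive from bidirectional fits relative to DMSO of reporter mRNA levels, measured by RT-PCR with capillary electrophoresis, in HepG2 cells carrying transiently transfected cis-regulated reporter units and exposed 24 h.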

Measured: AC50

Sequence of Hypoxia-inducible factor 1-alpha (Homo sapiens) (Q16665 whole entry, looked up): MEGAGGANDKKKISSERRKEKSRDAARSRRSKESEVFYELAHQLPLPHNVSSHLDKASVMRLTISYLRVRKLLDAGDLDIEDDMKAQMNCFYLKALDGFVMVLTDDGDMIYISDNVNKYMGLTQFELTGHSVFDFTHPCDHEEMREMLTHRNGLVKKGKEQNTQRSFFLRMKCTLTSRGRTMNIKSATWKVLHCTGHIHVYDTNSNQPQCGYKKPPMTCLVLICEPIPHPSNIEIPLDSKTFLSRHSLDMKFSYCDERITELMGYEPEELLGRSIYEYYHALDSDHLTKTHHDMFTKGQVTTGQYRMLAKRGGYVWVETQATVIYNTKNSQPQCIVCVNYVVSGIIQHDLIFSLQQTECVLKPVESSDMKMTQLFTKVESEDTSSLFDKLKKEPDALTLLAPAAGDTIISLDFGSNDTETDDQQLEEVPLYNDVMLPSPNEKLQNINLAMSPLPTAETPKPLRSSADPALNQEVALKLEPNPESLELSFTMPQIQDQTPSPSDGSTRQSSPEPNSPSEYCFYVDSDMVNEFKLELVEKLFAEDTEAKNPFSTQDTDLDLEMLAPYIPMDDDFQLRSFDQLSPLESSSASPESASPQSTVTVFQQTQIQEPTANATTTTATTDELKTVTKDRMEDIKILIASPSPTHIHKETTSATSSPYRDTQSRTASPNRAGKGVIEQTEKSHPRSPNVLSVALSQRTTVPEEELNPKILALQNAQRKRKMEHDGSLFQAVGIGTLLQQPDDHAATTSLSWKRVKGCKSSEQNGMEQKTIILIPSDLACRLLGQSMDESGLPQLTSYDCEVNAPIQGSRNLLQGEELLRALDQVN
Sequence of Heat shock factor protein 1 (Homo sapiens) (Q00613 whole entry, looked up, the tested form may be a part): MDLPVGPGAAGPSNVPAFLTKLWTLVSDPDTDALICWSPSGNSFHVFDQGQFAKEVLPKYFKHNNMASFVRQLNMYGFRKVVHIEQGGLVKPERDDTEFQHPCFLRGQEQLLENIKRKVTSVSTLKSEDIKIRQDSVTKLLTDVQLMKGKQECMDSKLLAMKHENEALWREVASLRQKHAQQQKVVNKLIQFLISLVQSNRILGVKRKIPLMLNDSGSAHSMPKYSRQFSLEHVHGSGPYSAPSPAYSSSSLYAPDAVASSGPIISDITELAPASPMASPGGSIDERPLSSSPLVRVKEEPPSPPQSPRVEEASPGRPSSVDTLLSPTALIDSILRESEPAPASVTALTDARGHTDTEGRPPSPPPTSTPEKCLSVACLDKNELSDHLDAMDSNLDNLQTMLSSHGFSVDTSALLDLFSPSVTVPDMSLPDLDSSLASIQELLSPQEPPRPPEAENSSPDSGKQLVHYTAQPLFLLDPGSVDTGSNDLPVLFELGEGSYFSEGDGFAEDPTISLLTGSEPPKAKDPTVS
Sequence of Paired box protein Pax-6 (Homo sapiens) (P26367 whole entry, looked up): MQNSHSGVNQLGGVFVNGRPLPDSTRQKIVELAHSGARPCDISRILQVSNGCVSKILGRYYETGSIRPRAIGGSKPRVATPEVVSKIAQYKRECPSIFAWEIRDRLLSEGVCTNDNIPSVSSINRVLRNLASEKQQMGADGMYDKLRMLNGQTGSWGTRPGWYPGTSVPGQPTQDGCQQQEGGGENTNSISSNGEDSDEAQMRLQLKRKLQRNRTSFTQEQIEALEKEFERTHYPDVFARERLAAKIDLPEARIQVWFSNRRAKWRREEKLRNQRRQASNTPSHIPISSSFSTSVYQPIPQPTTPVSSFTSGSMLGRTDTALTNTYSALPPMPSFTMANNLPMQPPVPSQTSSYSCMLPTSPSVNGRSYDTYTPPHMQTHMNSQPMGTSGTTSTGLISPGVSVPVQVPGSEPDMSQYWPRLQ
Sequence of Hepatocyte nuclear factor 6 (Homo sapiens) (Q9UBC0 whole entry, looked up): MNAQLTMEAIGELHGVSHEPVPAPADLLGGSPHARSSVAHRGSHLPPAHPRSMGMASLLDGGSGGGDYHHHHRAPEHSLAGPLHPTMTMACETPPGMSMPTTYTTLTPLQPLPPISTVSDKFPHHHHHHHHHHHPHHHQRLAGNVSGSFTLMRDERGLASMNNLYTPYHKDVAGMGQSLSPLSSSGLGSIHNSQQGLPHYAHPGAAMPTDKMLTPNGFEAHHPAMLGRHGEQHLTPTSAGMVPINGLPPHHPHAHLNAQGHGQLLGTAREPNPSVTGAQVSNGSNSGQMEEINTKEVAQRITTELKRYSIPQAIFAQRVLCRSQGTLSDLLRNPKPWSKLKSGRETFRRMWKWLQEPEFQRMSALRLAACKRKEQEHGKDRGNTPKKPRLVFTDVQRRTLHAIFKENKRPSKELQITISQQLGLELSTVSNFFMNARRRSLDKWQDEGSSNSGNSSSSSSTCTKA
Sequence of Signal transducer and activator of transcription 3 (Homo sapiens) (P40763 whole entry, looked up): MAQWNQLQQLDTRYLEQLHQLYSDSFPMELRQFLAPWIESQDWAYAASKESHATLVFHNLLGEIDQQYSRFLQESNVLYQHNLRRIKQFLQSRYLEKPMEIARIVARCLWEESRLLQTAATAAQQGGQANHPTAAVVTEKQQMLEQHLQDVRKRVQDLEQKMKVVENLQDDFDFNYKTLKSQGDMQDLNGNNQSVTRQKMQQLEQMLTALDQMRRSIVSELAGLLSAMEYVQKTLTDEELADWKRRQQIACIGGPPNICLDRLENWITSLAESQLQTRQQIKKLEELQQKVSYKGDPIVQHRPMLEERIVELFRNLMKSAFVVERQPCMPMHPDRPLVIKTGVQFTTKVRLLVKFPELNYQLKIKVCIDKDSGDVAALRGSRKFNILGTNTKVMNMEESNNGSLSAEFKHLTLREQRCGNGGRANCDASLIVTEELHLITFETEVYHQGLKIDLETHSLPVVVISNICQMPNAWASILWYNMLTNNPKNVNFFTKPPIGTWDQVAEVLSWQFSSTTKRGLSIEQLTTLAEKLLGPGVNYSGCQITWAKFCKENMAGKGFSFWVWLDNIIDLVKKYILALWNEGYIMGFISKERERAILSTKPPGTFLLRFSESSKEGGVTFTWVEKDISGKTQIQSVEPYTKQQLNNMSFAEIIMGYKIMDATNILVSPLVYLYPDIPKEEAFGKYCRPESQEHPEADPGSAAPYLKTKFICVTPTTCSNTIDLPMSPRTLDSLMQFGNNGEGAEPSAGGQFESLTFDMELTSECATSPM
Sequence of Transcription factor Sp1 (Homo sapiens) (P08047 whole entry, looked up): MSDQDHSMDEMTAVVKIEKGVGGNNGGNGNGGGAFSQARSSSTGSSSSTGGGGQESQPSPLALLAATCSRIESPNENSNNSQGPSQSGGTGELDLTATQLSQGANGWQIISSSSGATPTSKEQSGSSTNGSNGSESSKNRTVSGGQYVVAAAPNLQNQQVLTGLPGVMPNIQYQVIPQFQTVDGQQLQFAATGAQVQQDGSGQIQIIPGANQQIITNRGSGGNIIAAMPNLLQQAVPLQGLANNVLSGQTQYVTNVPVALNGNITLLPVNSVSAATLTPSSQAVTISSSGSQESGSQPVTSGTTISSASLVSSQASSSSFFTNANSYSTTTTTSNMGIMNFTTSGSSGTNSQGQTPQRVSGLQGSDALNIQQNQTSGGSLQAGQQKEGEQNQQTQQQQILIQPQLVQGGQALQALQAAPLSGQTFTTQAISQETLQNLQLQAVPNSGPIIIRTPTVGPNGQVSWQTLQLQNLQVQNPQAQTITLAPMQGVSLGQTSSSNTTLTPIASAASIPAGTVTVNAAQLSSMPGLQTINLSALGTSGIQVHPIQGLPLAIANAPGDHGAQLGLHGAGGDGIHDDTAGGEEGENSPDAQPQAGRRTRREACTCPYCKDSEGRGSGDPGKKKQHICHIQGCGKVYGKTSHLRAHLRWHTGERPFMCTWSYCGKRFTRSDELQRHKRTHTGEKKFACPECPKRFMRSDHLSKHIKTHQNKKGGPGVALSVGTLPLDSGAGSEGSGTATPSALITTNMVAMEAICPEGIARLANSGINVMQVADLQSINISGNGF

Nc1cc(Cl)c(O)c(Cl)c1
inactive: [1] | [3] | [4] | [5] | [6] | [14] | [15] | [17]
active: [2] 100 µM | [7] 142 µM | [8] 79 µM | [9] 84.9 µM | [10] 136 µM | [11] 24.8 µM | [12] 45.3 µM | [13] 60.2 µM | [16] 130 µM | [18] 64.2 µM

CCCCC[Si](OCC)(OCC)OCC
inactive: [1] | [2] | [3] | [4] | [5] | [6] | [7] | [8] | [10] | [12] | [13] | [14] | [15] | [16] | [19] | [17] | [18]
active: [11] 7.23 µM

CC(C)(CO)[N+](=O)[O-]
inactive: [1] | [2] | [3] | [4] | [5] | [6] | [7] | [8] | [9] | [10] | [11] | [13] | [14] | [15] | [16] | [17] | [18]

CCC(C)CCCC(C)(C)O (configuration not stated)
inactive: [1] | [2] | [3] | [4] | [5] | [6] | [7] | [8] | [10] | [11] | [12] | [13] | [14] | [15] | [16] | [19] | [17] | [18]

Cc1cccc(C)c1[N+](=O)[O-]
inactive: [1] | [2] | [3] | [4] | [5] | [6] | [7] | [8] | [10] | [11] | [12] | [13] | [14] | [15] | [16] | [19] | [17] | [18]

Nc1cc([N+](=O)[O-])ccc1O
inactive: [1] | [2] | [3] | [4] | [5] | [6] | [7] | [8] | [9] | [10] | [11] | [12] | [13] | [14] | [15] | [16] | [19] | [17]

Cc1ccc(C(=O)O)o1
inactive: [1] | [2] | [3] | [4] | [5] | [6] | [7] | [8] | [9] | [10] | [11] | [12] | [13] | [14] | [15] | [16] | [19] | [17]

CC(C)c1cccc(O)c1
active: [11] 28.4 µM
inactive: [1] | [2] | [3] | [4] | [5] | [6] | [7] | [8] | [9] | [10] | [12] | [14] | [15] | [16] | [19] | [17]
